From PubChem BioAssay (NCATS)
Inconclusive results are not listed. Entries that show only a call come without a potency. Active and inactive are the calls of the source. Calls follow the shape of the dose curve; as a rule, active = well fitted cell-killing curve with a large enough effect; inconclusive = small, poorly fitted or top-dose-only effect; inactive = flat fitted curve, though single readings scatter.

experiment: qHTS of pediatric cancer cell lines to identify multiple opportunities for drug repurposing: Primary screen for Rh18 cells (AID 1347102); settings: Rh18 rhabdomyosarcoma viability, CellTiter-Glo luminescence, 48 h; series mostly up to 46 µM; also: nearly all actives have a fitted effect of over 65% in size
Source text: Drug repurposing or repositioning has been offered as a strategy for drug development in oncology programs. This approach has special potential for childhood cancers and other rare or orphan diseases, where the expected return on new drug development has been a disincentive to pharmaceuticals.
In this project we exploit the poly-pharmacology of drugs to discover new indications via phenotypic screening of a panel of 19 well-characterized cell lines derived from solid tumors seen in children and adolescents. The goal is to identify approved drugs with previously unrecognized anticancer properties that has the potential to reveal new mechanisms and biological processes involved in carcinogenesis or drug resistance. We employed a titration-based paradigm (quantitative high-throughput screening or qHTS), where all compounds were tested at multiple concentrations for their effect on cell viability. Concentration-response curves (CRCs) were derived directly from the primary screen, and both potency and efficacy values were used to identify compounds with robust bioactivity profiles. We screened the NIH Chemical Genomics Center (NCGC) Pharmaceutical Collection (NPC) and Mechanism Interrogation Plate (MIPE) small molecule collections of approved and investigational compounds against these cell lines; and measured metabolically active cells after 48 hours of compound treatment as a proxy for cell viability.
Assay Submitter: Nathalia J. Martinez, National Center for Advancing Translational Sciences, National Institutes of Health, Rockville, MD, USA; email: natalia.martinez@nih.gov
[1] Shen, M et al. Quantitative high-throughput phenotypic screening of pediatric cancer cell lines identifies multiple opportunities for drug repurposing. Oncotarget 2017 Dec 19;9(4):4758-4772. PMID 29435139.
The cells were obtained from University of North Carolina (UNC), Pediatric Preclinical Testing Program (PPT), and Coriell Institute (CI).
qHTS cell viability assay:
Cells were assayed in growth media at a density of 500-1,000 cells/well. Five microliters of cells were dispensed into 1,536-well, white, solid-bottom, TC-treated plates (Greiner Bio One) using a multidrop dispenser and incubated at 37 degrees C, 5% CO2, under a humidified atmosphere for 5 hours. Twenty-three nanoliters of compounds and controls (neutral control DMSO or positive control bortezomib at final concentration of 2.3 µM) were subsequently transferred by Kalypsys pintool. For primary screens, the MIPE collection was tested at 11-point dilutions (final concentrations range from 0.78 nM to 46 µM) and the NPC collection at 8-point dilutions (final concentrations range from 0.59 nM to 46 µM). Compounds tested in follow-up screens were assayed at 11-point dilutions. Cells were incubated for 48 hours, followed by addition of 3 µL of CellTiter-Glo (Promega). After a 15 min incubation at room temperature, samples were analyzed for luminescence intensity using a ViewLux High-throughput CCD imager equipped with clear filters.

| SMILES | Potency |
| --- | --- |
| OC1C(O)C(O)C(O)C(O)C1O (stereo not given) | inactive |
| N/C(=N\N=C\c1ccc(Cl)cc1)N/N=C/c1ccc(Cl)cc1 | inactive |
| C[N+]1(C)CCC(=C(c2ccccc2)c2ccccc2)CC1 | inactive |
| CC(=O)O[C@]1(C(C)=O)CC[C@H]2[C@@H]3C=C(Cl)C4=CC(=O)CC[C@]4(C)[C@H]3CC[C@@]21C | inactive |
| NS(=O)(=O)c1ccc(Cl)c(S(N)(=O)=O)c1 | inactive |
| CN(C)CCOC(=O)C(c1ccccc1)C1(O)CCCC1 (stereo not given) | inactive |
| O=c1[nH]c(=O)n([C@H]2C[C@H](O)[C@@H](CO)O2)cc1F | inactive |
| C[C@@H](O)[C@H]1C(=O)N2C(C(=O)O)=C(S[C@@H]3CN[C@H](CNS(N)(=O)=O)C3)[C@H](C)[C@H]12 | inactive |
| C[C@@H](O)[C@H]1C(=O)N2C(C(=O)O)=C([C@H]3CCCO3)S[C@H]12 | inactive |
| Cn1c(=O)c2[nH]c(Br)nc2n(C)c1=O | inactive |
| O=C(O)C(Cc1cc(I)c(O)c(I)c1)c1ccccc1 (stereo not given) | inactive |
| CCNC(=O)/C=C/c1cccc(Br)c1 | inactive |
| CCCCCCCCCCCCOCCOCCOCCOCCOCCOCCOCCOCCOCCO | inactive |
| NCc1ccccc1Sc1ccccc1CO | inactive |
| O=C(Nc1ccc([N+](=O)[O-])cc1)Nc1ccc([N+](=O)[O-])cc1 | inactive |
| CCCCCCCCCCCCCCCC(=O)O | inactive |
| C=C[C@@]1(C)CC(=O)[C@]2(O)[C@@]3(C)[C@@H](O)CCC(C)(C)[C@@H]3[C@H](O)[C@H](OC(C)=O)[C@@]2(C)O1 | inactive |
| Cc1ccc(S(=O)(=O)NC(=O)NC2CCCC2)cc1 | inactive |
| CCOC(=O)Nc1ccc2c(c1)N(C(=O)CCN1CCOCC1)c1ccccc1S2 | inactive |
| O=C(NC1CCN(CCc2c[nH]c3ccccc23)CC1)c1ccccc1 | inactive |

| SMILES | Potency |
| --- | --- |
| Cc1cc(NS(=O)(=O)c2ccc(N)cc2)nc(C)n1 | inactive |
| CCCCN=C(N)N=C(N)N | inactive |
| CC(=O)O[C@H]1C[C@@H]2CC[C@@H]3[C@H](CC[C@@]4(C)[C@H]3C[C@H]([N+]3(C)CCCCC3)[C@@H]4OC(C)=O)[C@@]2(C)C[C@@H]1N1CCCCC1 | inactive |
| OC(C#CCN1CCCC1)(c1ccccc1)c1ccccc1 | inactive |
| CC(C)CCCC(C)N (stereo not given) | inactive |
| C=C[C@H]1CN2CC[C@H]1C[C@@H]2[C@@H](O)c1ccnc2ccc(OC)cc12 | inactive |
| Cc1ccc(-c2ncc(Cl)cc2-c2ccc(S(C)(=O)=O)cc2)cn1 | inactive |
| O=C(O)C1(C(=O)O)CCC1.[NH2-].[NH2-].[Pt+2] | inactive |
| CN1CCN(C2=Nc3ccccc3Sc3ccc(Cl)cc32)CC1 | inactive |
| CC(C)[C@@H]1CC[C@@H](C)CC1=O | inactive |
| CN1CCC(OC(c2ccccc2)c2ccccc2)CC1 | inactive |
| N#C/C(=C1\SCC(c2ccccc2Cl)S1)n1ccnc1 (stereo not given) | inactive |
| CC(=C(CCOC(=O)C(C)C)SSC(CCOC(=O)C(C)C)=C(C)N(C=O)Cc1cnc(C)nc1N)N(C=O)Cc1cnc(C)nc1N | inactive |
| OCc1ccccn1 | inactive |
| CCOc1ccccc1OCCN[C@H](C)Cc1ccc(OC)c(S(N)(=O)=O)c1 | inactive |
| O=C(CCCN1CC=C(n2c(=O)[nH]c3ccccc32)CC1)c1ccc(F)cc1 | inactive |
| CCN1CCN(C(=O)N[C@@H](C(=O)N[C@@H]2C(=O)N3C(C(=O)O)=C(CSc4nnnn4C)CS[C@H]23)c2ccc(O)cc2)C(=O)C1=O | inactive |
| CC(=O)Nc1ncc([N+](=O)[O-])s1 | inactive |
| Cc1cccc(C)c1NC(=O)CN1CCCC1 | inactive |
| Nc1nc(-c2ccccc2)c(Br)c(=O)[nH]1 | inactive |
